# The supplement of paper PMC9694430
# Where a name gives a salt, the structure may show the parent alone.
# Tested on: T1, LOC_OS01G52050-cb004
# T1 sequence (whole entry): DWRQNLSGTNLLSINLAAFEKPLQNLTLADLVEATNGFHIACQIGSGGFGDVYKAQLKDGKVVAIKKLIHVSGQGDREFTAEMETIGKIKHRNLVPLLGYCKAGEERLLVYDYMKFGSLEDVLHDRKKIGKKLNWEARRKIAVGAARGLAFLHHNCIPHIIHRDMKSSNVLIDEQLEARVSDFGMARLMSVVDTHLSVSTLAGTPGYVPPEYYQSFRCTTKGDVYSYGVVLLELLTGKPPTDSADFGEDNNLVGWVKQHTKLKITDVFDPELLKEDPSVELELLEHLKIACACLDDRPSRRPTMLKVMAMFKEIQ
# Experiment: thermal shift delta Tm vs DMSO control; higher = stronger stabilization (binding)
# Details: 12.5 µM; protein concentration 2 µM
# In short: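 The melting temperature shift given here is a triplicate mean, measured against protein that received only DMSO. Melting temperatures came from Boltzmann fits of differential scanning fluorimetry data on E. coli-expressed, purified rice kinase domain constructs. Each 19.5 μl well contained 2 μM kinase, 100 mM potassium phosphate pH 7.5, 150 mM NaCl, 10% glycerol, 5 × SYPRO Orange and compound in DMSO. Plates were scanned from 25°C to 95°C at 0.05°C/s.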
row,SMILES,thermal shift delta Tm
1,COc1cc(C(=O)N2CCC(N3CCN(C)CC3)CC2)ccc1Nc1ncc2c(n1)N(C)c1ccccc1C(=O)N2C,-0.4 °C
2,Cc1nc(Nc2n[nH]c3c2CN(C(=O)N[C@H](CN(C)C)c2ccccc2)C3(C)C)c2sccc2n1,0.94 °C
3,CC(C)(C)c1cc(NC(=O)Nc2ccc(Oc3ccnc4[nH]c(=O)cnc34)cc2F)n(-c2ccccc2)n1,0.84 °C
4,CN1CC[C@H](c2c(O)cc(O)c3c(=O)cc(-c4ccccc4Cl)oc23)[C@H](O)C1 [Flavopiridol HCl],1.03 °C
5,CCC(=O)Nc1cccc(Oc2nc(Nc3ccc(N4CCN(C)CC4)cc3OC)ncc2Cl)c1,0.14 °C
6,N#CC(=C(/N)Sc1ccccc1N)/C(C#N)=C(\N)Sc1ccccc1N,2.41 °C
7,Clc1ccc(C2(c3ccc(-c4cn[nH]c4)cc3)CCNCC2)cc1,0.38 °C
8,O=c1c(O)c(-c2cc(O)c(O)c(O)c2)oc2cc(O)cc(O)c12 [Myricetin],5.01 °C
9,CN1CCN(Cc2ccc(NC(=O)Nc3ccc(Oc4ccnc(N)n4)cc3)cc2C(F)(F)F)CC1,1.93 °C
10,CN1CCN(c2nc(C3=C(c4c[nH]c5ccccc45)C(=O)NC3=O)c3ccccc3n2)CC1 [Sotrastaurin],-0.06 °C
11,O=C(c1ccc(/C=C/c2n[nH]c3ccccc23)cc1)N1CCNCC1,7.26 °C
12,N#CC1(c2ccc(NC(=O)c3cccnc3NCc3ccncc3)cc2)CCCC1 [Apatinib],0.12 °C
13,Cc1cc(O)c(-c2ccc([C@@H](C)CN)cc2)c2c1[nH]c(=O)c1sccc12 [OTS514 hydrochloride],1.82 °C
14,Oc1cc(O)cc(/C=C/c2ccc(O)c(O)c2)c1 [Piceatannol],1.1 °C
15,COc1cc(N2CCC(N(C)C)CC2)ccc1Nc1ncc(Cl)c(Nc2ccccc2P(C)(C)=O)n1,3.85 °C
16,O=C1NC(=O)C(c2ccccc2[N+](=O)[O-])=C1Nc1ccc(O)c(Cl)c1,-0.24 °C
17,O=C(O)c1ccc(Nc2ncc3c(n2)-c2ccc(Cl)cc2C(c2c(F)cccc2F)=NC3)cc1,0.07 °C
18,CCN1CCN(Cc2ccc(Nc3ncc(F)c(-c4cc(F)c5nc(C)n(C(C)C)c5c4)n3)nc2)CC1,1.08 °C
19,Cc1cc(CN2CCN(c3c(Br)cnc4nc(-c5ccc(N6CCN(C)CC6)cc5)[nH]c34)CC2)no1,0.67 °C

row,SMILES,thermal shift delta Tm
1,Cn1ncc(Cl)c1-c1cc(C(=O)N[C@H](CN)Cc2ccc(F)c(F)c2)oc1Cl,1.06 °C
2,CCS(=O)(=O)Nc1ccc2c(c1)/C(=C(/Nc1ccc(CN3CCCCC3)cc1)c1ccccc1)C(=O)N2 [Hesperadin],6.95 °C
3,CC1(COc2ccc3c(c2)ncn3-c2ccc3cccc(N4CCC(N)CC4)c3n2)COC1,11.9 °C
4,Oc1cccc(-c2nc(N3CCOCC3)c3oc4ncccc4c3n2)c1,0.11 °C
5,O=C(O)c1ccc(-c2c[nH]c3ncc(-c4ccccc4)cc23)cc1C1CCCC1,10.5 °C
6,C[C@H](CN(C)C)Oc1nc(Nc2cc3cccc(Cl)c3cn2)cnc1C#N,1.79 °C
7,CC(C)(C)c1nc(-c2ccc(NC(=O)Nc3cccc(C(F)(F)F)c3)c3ccccc23)c2c(N)nccn12 [kira6],5.68 °C
8,COc1ccc(COc2ccc(Cc3cnc(N)nc3N)cc2OC)cc1,0.04 °C
9,COc1cc(-c2cc(-c3ccc(N4CCNCC4)cc3)cnc2C)cc(OC)c1OC,0.04 °C
10,CC(C)Nc1cc(-c2c[nH]c(C(=O)N[C@H](CO)c3cccc(Cl)c3)c2)c(Cl)cn1,2.18 °C
11,COc1c(C)c(C(=O)c2ccc(N)c(C(=O)O)c2)n2ccccc12,0.12 °C
12,CN(C)C/C=C/C(=O)Nc1cc2c(Nc3ccc(F)c(Cl)c3)ncnc2cc1O[C@H]1CCOC1 [Afatinib (BIBW2992)],0.75 °C
13,CN1CC[C@H](c2c(O)cc(O)c3c(=O)cc(-c4ccccc4Cl)oc23)[C@H](O)C1 [Flavopiridol (Alvocidib)],0.8 °C
14,CC(C)Oc1ccc(-c2nn([C@@H](C)c3oc4ccc(F)cc4c(=O)c3-c3cccc(F)c3)c3ncnc(N)c23)cc1F,0.73 °C
15,N#Cc1ccc2ncnc(NCCc3ccccc3)c2c1 [Senexin A],2.96 °C
16,CN(C)C/C=C/C(=O)Nc1ccc(C(=O)Nc2cccc(Nc3ncc(Cl)c(-c4c[nH]c5ccccc45)n3)c2)cc1,9.77 °C
17,COc1cc2c(cc1OC)[C@@H]1C(=O)c3ccc4c(c3O[C@@H]1CO2)C=CC(C)(C)O4 [Deguelin],0.13 °C
18,CC(C)(C)c1cnc(CSc2cnc(NC(=O)C3CCNCC3)s2)o1,0.49 °C
19,CNC(=O)c1ccccc1Nc1cc(Nc2ccc(N3CCOCC3)cc2OC)ncc1C(F)(F)F,5.73 °C
